# Measurements reported in PubChem BioAssay (NCATS).
# Results filed as inconclusive are left out. A call without a number means that no potency is given here. The source made the active and inactive calls. The call rests on the fitted dose curve; in most records, active means well fitted cell-killing curve with a large enough effect; inconclusive means small, poorly fitted or top-dose-only effect, or effect the other way; inactive means flat fitted curve, though single readings scatter.
# Test: Cell Viability - HUV-EC-C (AID 542); further: nearly all actives have a fitted effect of over 35% in size
# Settings: HUV-EC-C endothelial cell viability, qHTS; series mostly up to 92.2 µM
# Excerpt: NIH Chemical Genomics Center [NCGC]
# NIH Molecular Libraries Screening Centers Network [MLSCN]
# National Institutes of Environmental Health Sciences [NIEHS]
# National Toxicology Program [NTP]
# We have developed a 1536-well cell-based assay for quantitative high throughput screening (qHTS) against a number of cell lines to determine in vitro cytotoxicity of small molecules. This particular assay uses the HUV-EC-C cell line which is derived from normal human vascular endothelial cells.
# NCGC Assay Protocol Summary:
# The CellTiter-Glo luminescent cell viability assay (Promega) is a homogeneous method to measure the number of viable cells in culture. The end point readout of this assay is based on quantitation of intracellular ATP, an indicator of metabolic activity, using the luciferase reaction. Luciferase catalyzes the oxidation of beetle Luciferin to oxyluciferin and light in the presence of ATP. The luminescent signal is proportional to amount of ATP present.
# Using the CellTiter-Glo luminescent cell viability assay, the amount of cellular ATP was measured in the HUV-EC-C cell line with complete culture medium following compound treatment for 40 hours. The assay was performed in opaque white Kalypsys 1536-well plates. In the screen, tamoxifen and doxorubicin were used as positive controls. Library compounds were measured for their ability to cause acute toxicity in the cell line, as reflected by a decrease in intracellular ATP levels, in a concentration-dependent manner. […] AC50 values were determined from concentration-response data modeled with the standard Hill equation.
# qHTS protocol for CellTiter Glo HUV-EC-C cellular assay
# [Step] [Parameter] [Value] [Description]
# 1. Reagent; 5 uL; 1000 HUV-EC-C cells/well
# 2. Time; 5 hr; 37 °C incubation
# 4. Controls; 23 nL; Tamoxifen 0.34 uM to 100 uM & Doxorubicin 0.02 nM to 100 uM
# 5. Time; 40 hr; 37 °C incubation
# 6. Reagent; 5 uL; CellTiter Glo reagent
# 7. Time; 20 min; Room Temperature
# 8. Detection; Luminescence; Viewlux plate reader
# Keywords: cell viability, cytotoxicity, HUV-EC-C cell line, luminescence, NTPHTS, NTPHTS_NCGC, NIEHS, EPA, DSSTox, MLSMR, MLSCN, NIH Roadmap, qHTS, NCGC
row,Compound,Potency
1,CCCCOC(=O)c1ccccc1C(=O)OCCCC,inactive
2,ClC(Cl)=C(Cl)C(Cl)=C(Cl)Cl,inactive
3,CCOP(=S)(OCC)SCSC(C)(C)C,inactive
4,C=CCc1ccc2c(c1)OCO2,inactive
5,[O-][Br+2]([O-])O,inactive
6,CC(C)(c1ccccc1)c1ccc(O)cc1,inactive
7,O=C(Cl)C(Cl)(Cl)Cl,inactive
8,CCCOC(=O)c1ccccc1C(=O)OCCC,inactive
9,CC(Cl)Cl,inactive
10,Brc1ccc(Oc2cc(Br)c(Br)cc2Br)c(Br)c1,inactive
11,ClC1=C(Cl)C2(Cl)C3C(Cl)C=CC3C1(Cl)C2(Cl)Cl (stereo not given),inactive
12,C=CC(=O)OCC,inactive
13,CC(C)(C)OOC(C)(C)C,inactive
14,C[C@]12CC[C@H]3[C@@H](CCC4=CC(=O)CC[C@@]43C)[C@@H]1CC[C@@H]2O,inactive
15,CCCSC(=O)Cl,inactive
16,CCC[CH2][Sn]([Cl])([Cl])[Cl],inactive
17,COC1=CC(=O)O[C@@H](/C=C/c2ccc3c(c2)OCO3)C1,inactive
18,N#CCCCl,inactive
19,C/C=C/c1ccc2c(c1)OCO2,inactive
20,C=C(Cl)Cl,inactive

row,Compound,Potency
1,Nc1c(Cl)c(Cl)nc(C(=O)O)c1Cl,inactive
2,O=C(O)COc1ccc(Cl)cc1Cl,inactive
3,C[C@H]1CCCC(=O)CCC/C=C/c2cc(O)cc(O)c2C(=O)O1,inactive
4,C1CCC2CCCCC2C1 (stereo not given),inactive
5,C=C(C)C(=O)OCC1CO1 (stereo not given),inactive
6,OCC1CO1 (stereo not given),inactive
7,c1ccc2c(c1)CCCC2,inactive
8,CCN(CC)c1ccccc1,inactive
9,ClC1=C(Cl)C2(Cl)C3C4CC(C5OC45)C3C1(Cl)C2(Cl)Cl (stereo not given),inactive
10,C=CC(=C)C,inactive
11,c1ccc(-c2ccccc2)cc1,inactive
12,CCSC(=O)Cl,inactive
13,O=C(Cl)/C=C/C(=O)Cl,inactive
14,Nc1ccc(Br)cc1,inactive
15,C=CCOC(=O)c1ccccc1N,inactive
16,O=C=NC1CCCCC1,inactive
17,CC(C)(OO)c1ccccc1,inactive
18,c1ccc(OP(Oc2ccccc2)Oc2ccccc2)cc1,inactive
19,BrCCBr,inactive
20,C=CCOC(C)=O,inactive
